# PubChem BioAssay (NCI)
# The panel holds about 83,000 compounds, 20% with a hit somewhere; the sample as a whole holds those more often.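 Each cell line was grown in a 96-well plate and treated with one concentration of compound for 48 hours. Values below 10 were considered active.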 A number with no mark means an inactive call. Activity calls are given as the source filed them.
# What was measured:
# Experiment in all cases: NCI-60 one-dose screen, 48 h (100 = growth as untreated, 0 = no growth, -100 = all killed)
# Settings in all cases: 10 µM unless noted
# NCI-H23 lung = test system: NCI-H23 lung
# NCI-H226 lung = test system: NCI-H226 lung
# NCI-H322M lung = test system: NCI-H322M lung
# HOP-62 NSCLC = test system: HOP-62 NSCLC
# NCI-H460 lung = test system: NCI-H460 lung
# NCI-H522 lung = test system: NCI-H522 lung
# A549/ATCC NSCLC = test system: A549/ATCC NSCLC
# 786-0 renal = test system: 786-0 renal
# COLO 205 colon = test system: COLO 205 colon
# DU-145 prostate = test system: DU-145 prostate
# K-562 leukemia = test system: K-562 leukemia
# MALME-3M melanoma = test system: MALME-3M melanoma
# RXF 393 renal = test system: RXF 393 renal
# SF-268 CNS = test system: SF-268 CNS
# SF-295 CNS = test system: SF-295 CNS
# SF-539 CNS = test system: SF-539 CNS
# UACC-257 melanoma = test system: UACC-257 melanoma
# M14 melanoma = test system: M14 melanoma
# MDA-MB-231 breast = test system: MDA-MB-231 breast
# HOP-92 NSCLC = test system: HOP-92 NSCLC
Compound,growth (NCI-H23 lung),growth (NCI-H226 lung),growth (NCI-H322M lung),growth (HOP-62 NSCLC),growth (NCI-H460 lung),growth (NCI-H522 lung),growth (A549/ATCC NSCLC),growth (786-0 renal),growth (COLO 205 colon),growth (DU-145 prostate),growth (K-562 leukemia),growth (MALME-3M melanoma),growth (RXF 393 renal),growth (SF-268 CNS),growth (SF-295 CNS),growth (SF-539 CNS),growth (UACC-257 melanoma),growth (M14 melanoma),growth (MDA-MB-231 breast),growth (HOP-92 NSCLC)
CCOc1ccc(-c2c(C#N)c(-c3ccc(Cl)cc3)nc3n[nH]c(-c4ccc(Cl)cc4)c23)cc1OC,70.1%,59.1%,77.1%,68.7%,42.3%,64.9%,55.4%,65.3%,29%,64.9%,9.47% (active),46.7%,47.4%,72.9%,75.7%,62.6%,54.4%,60%,,
C=C1CC[C@@H]2[C@]3(C)COC(c4cn[nH]c4-c4ccc(C)cc4)O[C@@H]3CC[C@@]2(C)[C@@H]1C/C=C1/C(=O)OCC1O (stereo partly specified),-8.25% (active),-65.3% (active),79.9%,27.4%,67%,-58.4% (active),41.5%,-64% (active),12.8%,37.2%,2.59% (active),-52.6% (active),-31.7% (active),54.2%,49.5%,-88.1% (active),-0.178% (active),-42.2% (active),,
CC(=O)Oc1ccccc1C(=O)[Se]C(=NC1CCCCC1)NC1CCCCC1,-79.9% (active),-88.1% (active),-82.7% (active),-87% (active),-41.6% (active),-89.1% (active),0.226% (active),-93.4% (active),-70.6% (active),-80% (active),3.88% (active),-91.8% (active),-99.7% (active),8.57% (active),-78.9% (active),-98.7% (active),-89.9% (active),-73.7% (active),,
CC(=O)/C=C/c1cccc2c1C(=O)NC(C)(c1cc3cc(Br)ccc3oc1=O)N2 (stereo unspecified),17.9%,34.3%,52.5%,50%,51.9%,26.8%,55.1%,33.2%,79.6%,19.1%,0.91% (active),31.3%,-12.9% (active),56.1%,39%,19.2%,27.2%,31.4%,18%,
O=C(COc1ccc(NC(=O)Nc2ccccc2)cc1)N=Nc1c(O)[nH]c2ccc([N+](=O)[O-])cc12,10.5%,18.6%,,24.5%,49.1%,-48% (active),101%,16.7%,-29.9% (active),33.9%,10.5%,-62.7% (active),33.5%,46.7%,70.3%,-70.5% (active),27.3%,8.59% (active),-42.3% (active),-72.4% (active)
CC(C)CSc1nc(NCCc2c[nH]c3ccccc23)c(C#N)c(-c2ccccc2)n1,76.6%,51.3%,,68.8%,12.5%,67.6%,66.9%,47.1%,50.2%,66.8%,20.5%,91.8%,32.5%,67.4%,68.7%,62.5%,97.4%,,38.3%,61.7%
c1ccc(-c2csc(Nc3cccc(Nc4nc(-c5ccccc5)cs4)c3)n2)cc1,36.8%,66.2%,,73%,26.9%,11.4%,44.2%,50.4%,83.5%,58.9%,26.6%,52.8%,63.8%,40.6%,37.6%,57.7%,46.1%,,48%,43.7%
Cc1c(C(=O)NNC(=O)c2ccc(Cl)cc2)nnn1-c1ccc(Cl)cc1,106%,95.3%,,97.3%,104%,96.9%,95.2%,94.2%,97.2%,108%,86.3%,86.9%,92.7%,105%,82.7%,99.6%,94.1%,93.6%,,79.1%
